The structures appear in SMILES notation.

The test concerns Caenorhabditis elegans L1 (N2). Nature of the test: survival and reproduction score of C. elegans L1 (0: 0-10 living worms, 1: 11-20, 2: 21-50, 3: >50, 4: overgrown) (score 0-4); higher = more worms, less nematicidal, active = 1 or less; extreme values may be limits of the assay. The settings on record: 60 µM; 6 days; temperature: 20 °C. A digest of the protocol:
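About 20 synchronized C. elegans N2 L1s were added per 96-well well with E. coli HB101 in liquid NGM, and compound was pinned to 60 µM final (0.6% v/v DMSO). Sealed plates were shaken at 200 rpm for 6 days at 20 °C. Survival and reproduction were scored under a dissection microscope as an ordinal score of living worms per well. The scale ran 0 (0–10 worms) to 4 (overgrown, starved), and two biological replicates were averaged.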
Take `Brc1ccc(CSc2nnc(-c3ccncc3)o2)cc1`: the “survival and reproduction score” value is 4 (inactive).
Then `Fc1ccc(OCc2nc(-c3ccccc3)no2)cc1`, with 3.5 (inactive); and `Cc1ccc(NC(=O)CSc2nnc(-c3ccc(C(C)(C)C)cc3)o2)c(C)c1`, with 2 (inactive); and `c1ccc(OCc2nc(-c3cccs3)no2)cc1`, with 0 (active).
Then `CCOc1ccccc1-c1nnc(SCc2ccccc2)o1`, with 4 (inactive).
Then `COc1nc2ccc(C)cc2cc1-c1noc(-c2cccnc2)n1`, with 4 (inactive).
As for `Clc1ccc(-c2noc(-c3ccncc3)n2)cc1`, the “survival and reproduction score” value is 3.5 (inactive).
With `Cc1ccc(-c2noc(-c3ccc(C)cc3)n2)cc1`, the “survival and reproduction score” value is 0.5 (active).
Then `Cc1cc(OCc2nc(-c3ccncc3)no2)cc(C)c1Cl`, with 4 (inactive).
On to `O=C(CSc1nnc(-c2ccco2)o1)Nc1ccc(F)cc1`, for which the “survival and reproduction score” value was 3.5 (inactive).
For the compound `CCOc1ccccc1-c1nnc(SCC(=O)Nc2ccccc2)o1`, the “survival and reproduction score” value was 4 (inactive).
`c1ccc(-c2noc(CSc3nc4ccccc4[nH]3)n2)cc1`: the “survival and reproduction score” value is 4 (inactive).
Then `O=C(Nc1ccccc1-c1nc(-c2cccnc2)no1)c1cccs1`, with 4 (inactive); and `Cc1cc(OCc2nc(-c3cccnc3)no2)c(C)cc1Br`, with 4 (inactive).
Regarding `CC(C)C(=O)Nc1ccccc1-c1nc(-c2cccnc2)no1`, the “survival and reproduction score” value is 0 (active).
Then `Cc1ccc(-c2noc(COc3cc(C)cc(C)c3)n2)cc1`, with 4 (inactive); and `O=C(Nc1ccc(-c2noc(-c3ccccn3)n2)cc1)c1cccc(Cl)c1`, with 4 (inactive); and `CCCc1ccc(-c2nc(-c3ccc(F)cc3)no2)cc1`, with 1.5 (inactive).
Then `Cc1cccc(OCc2nc(-c3ccncc3)no2)c1C`, with 4 (inactive); and `O=C(c1ccccc1-c1nc(-c2ccccc2Cl)no1)N1CCCC1`, with 4 (inactive).

Values taken from the supplement of paper PMC11219838.
